From PubChem BioAssay AID492998 (Southern Research Specialized Biocontainment Screening …, 2010) come the findings set out here.

Screen size: about 2,300 compounds; about 550 (24%) were called active. The rule behind the calls is not given here. Not all results are given here. Entries that show only a call come without a potency. Potency and affinity values are given separately.

The assay can be described thus: Vero E6 cell cytotoxicity, dose response, cytotoxicity control for non-replicating M. tuberculosis project, secondary assay (AID 492998). As to conditions: series mostly up to 20 µM.
For the molecule `Cc1ccccc1OCCCCc1c(C)n[nH]c1C`, the call was inactive.
In the case of `O=C(COC(=O)CC12CC3CC(CC(C3)C1)C2)Nc1cccnc1Cl` it was “inactive”; in that of `NC(=O)COc1ccc2cc(-c3ccc(F)cc3)c(=O)oc2c1`, “inactive”; in that of `COc1ccc(/C=N/NC(=O)c2ccncc2)cc1CN1CCOCC1`, “inactive”.
In the case of `COc1ccc2cc(C(=O)C3CCCN(Cc4ccccn4)C3)ccc2c1` (centres undefined) it was “inactive”.
In the case of `CCOC(=O)C1(CCc2ccccc2)CCN(Cc2ccccn2)CC1` it was “inactive”; in that of `O=C(CCN1CCOCC1)c1ccc(Cl)cc1`, “inactive”; in that of `O=C(COc1c(Br)cc(Br)c2cccnc12)N1CCCCC1`, “inactive”.
Take `COc1ccc(C(=O)Oc2cccc3cccnc23)cc1S(=O)(=O)N1CCOCC1`: the call was inactive.
In the case of `COc1cc(NC(=O)N2CCOCC2)cc(OC)c1` it was “inactive”; in that of `Oc1ccc(F)c2cccnc12`, “inactive”; in that of `Cc1ccc(NC(=O)CO/N=C/c2ccccc2C)c(C)c1`, “inactive”.
In the case of `COC(=O)CCSCc1cn2cc(Cl)ccc2n1` it was “inactive”; in that of `COc1ccc(-c2nc3ccc(C)cc3c(=O)o2)cc1OC`, “inactive”; in that of `CCOC(=O)Cn1c(-c2ccccc2)ccc(C#N)c1=O`, “inactive”.
In the case of `COc1ccc(OC(=O)C(C)N2C(=O)c3ccccc3C2=O)cc1` (centres undefined) it was “inactive”.
Take `O=C(Cc1ccc(Cl)cc1)OCC(=O)c1ccc[nH]1`: the call was inactive.
On to `O=C(COC(=O)CC1CCCC1)Nc1ccc(Cl)cn1`, for which the result was inactive.
On to `NC(=O)COC(=O)c1sc2ccccc2c1Cl`, for which the molecule was called inactive.
Under `CCOC(=O)c1c(C)n(C)c2ccc(OC(C)C(=O)OC)cc12` (centres undefined) stands “inactive”.
Under `Cc1cc(C(=O)COc2cccc3cccnc23)c(C)n1C` stands “inactive”.
Under `CCOC(=O)COc1ccc(C2CC(C)=NN2c2ccccc2)cc1` (centres undefined) stands “inactive”; under `Cc1ccccc1Cn1cc(NC(=O)c2noc(C(C)C)c2[N+](=O)[O-])cn1`, “inactive”; under `CCOC(=O)CCCNC(=O)COC(=O)c1cc(Br)c(Br)s1`, “inactive”.
Consider `O=C(N/N=C\c1ccco1)c1cncc(Br)c1`, for which the outcome was inactive.
Under `Cc1nnc(C)n1/N=C/c1cc(Br)cc(Br)c1O` stands “inactive”; under `COC(=O)C1=C(C(=O)OC)C(c2cc(Cl)ccc2O)c2sc(=O)[nH]c2S1` (centres undefined), “inactive”.
Under `CSCCC(=O)N1CCCC(CNC(=O)c2ccc(-c3ccccc3)cc2)C1` (centres undefined) stands “inactive”; under `CCOc1ccc(-c2ccc(C=O)o2)c([N+](=O)[O-])c1`, “inactive”.
In the case of `O=[N+]([O-])c1ccc(Nc2ccccc2)c2nonc12` it was “inactive”; in that of `O=[N+]([O-])c1cncc([N+](=O)[O-])c1Nc1ccccc1Cl`, “inactive”; in that of `CCCCc1ccc(NS(=O)(=O)c2c(C)n(C)c(=O)n(C)c2=O)cc1`, “inactive”.
Turning to `CCOc1ccc(OCC(=O)OCc2cc(=O)n3cc(Br)ccc3n2)cc1`, the outcome was inactive.
For `O=C(N/N=C\C=C\c1ccco1)c1cncc(Br)c1`, the molecule was classed as inactive.
Take `O=C(N/N=C/c1cccs1)c1cncc(Br)c1`: the molecule was classed as inactive.
Under `COC(=O)C1CC(=O)N(c2ccc(OCc3ccccc3Cl)cc2)C1` (centres undefined) stands “inactive”; under `COc1cccc(OCC(=O)NNC(=O)C(=O)Nc2cccc(C)c2)c1`, “inactive”.
In the case of `CC(C)=CCN1CCN(CCC2=C(C)CCCC2(C)C)CC1CCO` (centres undefined) it was “inactive”; in that of `CN1C(=O)CC(Sc2ccccc2C(=O)O)C1=O` (centres undefined), “inactive”.
In the case of `Cc1ccc(N/N=C2\CS(=O)(=O)N(C)c3ccsc32)cc1` it was “inactive”; in that of `CCCOc1ccc(-c2nc(C#N)c(NCCCn3ccnc3)o2)cc1`, “inactive”; in that of `COc1ccc(C(=O)OCn2nnc3ccccc3c2=O)cc1[N+](=O)[O-]`, “inactive”.
With `CC(C)CN(Cc1c(O)ccc2ccccc12)CC(C)C`, the molecule was called inactive.
Under `O=C(CNC(=O)c1ccco1)OCc1ccc(C(=O)Oc2ccccc2)cc1` stands “inactive”.
Regarding `Oc1ccc(Cl)cc1CNCc1ccc(F)cc1`, the molecule was classed as inactive.
Under `O=[N+]([O-])c1ccc(CNc2cccc(Cl)c2)s1` stands “inactive”; under `CCC(C)[C@H]1CN=C(N)N1CCc1cccc2ccccc12` (some centres undefined), “inactive”.
In the case of `COc1ccc(C(=O)OCn2nnc3ccccc3c2=O)cc1` it was “inactive”; in that of `CC(C)N=C1SC(CC(=O)Nc2ccccc2)C(=O)N1C(C)C` (centres undefined), “inactive”.
In the case of `Cc1cccc(CC(=O)NCC2CCCCC2)c1` it was “inactive”.
As for `CCCN1C(=O)SC(CC(=O)Nc2ccccc2)C1=O` (centres undefined), the result was inactive.
Under `O=C(NCC1CCN(c2ccc(S(=O)(=O)N3CCOCC3)cc2)CC1)c1ccc(Cl)cc1` stands “inactive”.
Under `COC(=O)COc1ccc(S(=O)(=O)N2CCCCCC2)cc1` stands “inactive”; under `N#Cc1ccc(-c2ccc(OCC(=O)Nc3cccnc3)cc2)cc1`, “inactive”; under `O=C(CN1CCN(c2ccccc2O)CC1)Nc1ccc2c(c1)CCC2`, “inactive”.
Under `O=S(=O)(Nc1nccs1)c1ccc(NCc2cc(Br)cc(Br)c2O)cc1` stands “inactive”; under `COc1ccc(C2=NOC(COC(=O)c3ccc4ccccc4n3)C2)cc1` (centres undefined), “inactive”; under `COc1ccc(C(=O)COC(=O)CCC(=O)c2cccs2)cc1`, “inactive”.
As for `O=C(O)COc1ccc2occ(C(=O)c3ccccc3)c2c1`, the call was inactive.
`Cc1cc(C)c(OCC(=O)Nc2nnc(-c3ccco3)o2)c(C)c1`: the molecule was called inactive.
As for `O=C(c1ccc(Cl)cc1)c1nnc(-c2ccncc2)o1`, the call was inactive.
Under `CCOC(=O)c1c(C)[nH]c(C)c1C(=O)COC(=O)c1ccc([N+](=O)[O-])s1` stands “inactive”; under `O=C(OCC#CCSc1nnc(-c2ccncc2)o1)c1cccs1`, “inactive”; under `O=C(COC(=O)c1ccc([N+](=O)[O-])s1)Nc1ccc(Cl)cn1`, “inactive”.
In the case of `O=C(Nc1nnc(-c2ccco2)o1)c1ccc(Cl)s1` it was “inactive”; in that of `CCN1CCN(C(=O)CN(Cc2ccccc2)S(C)(=O)=O)CC1`, “inactive”; in that of `Clc1ccc(SCCOCCN2CCc3ccccc3C2)cc1`, “inactive”.
In the case of `O=c1oc2ccccc2c2c1nnn2CCO` it was “inactive”; in that of `CCC(C)c1ccc(O)c(/C=N/O)c1` (centres undefined), “inactive”; in that of `COc1ccc2c3c(cccc13)OCC2=O`, “inactive”.
As to `COc1ccc(NC(=O)c2ccc(COCC(F)(F)C(F)F)cc2)cc1`, the call was inactive.
As for `O=C(NCCC1CCCC1)c1cccs1`, the molecule was classed as inactive.
Under `O=C1CC(N2CCN(Cc3ccccc3)CC2)C(=O)N1CCc1ccccc1` (centres undefined) stands “inactive”; under `NC(=O)N/N=C\c1cc(Br)ccc1O`, “inactive”; under `CCCOc1ccc(CCC(=O)N/N=C/c2ccc([N+](=O)[O-])o2)cc1`, “inactive”.
In the case of `COCCNC(=O)CC(=O)N/N=C/c1cccc(C(=O)OC)c1` it was “inactive”; in that of `O=C(N/N=C/c1cccc2cccnc12)c1ccccc1O`, “inactive”; in that of `COC(=O)COc1ccc2c(-c3ccc(OC)cc3)cc(=O)oc2c1`, “inactive”.
Take `Cc1cccc(C)c1N1C(=O)CC(N2CCSCC2)C1=O` (centres undefined): the result was inactive.
For `Cc1ccc(C(=O)OCC(=O)N2CCCCCC2)c(O)c1`, the molecule was called inactive.
Under `Cc1ccc(CCC(=O)Nc2ccc([N+](=O)[O-])cc2)o1` stands “inactive”; under `CN(C)c1ccc(NC(=O)COC(=O)c2cc(Cl)ccc2[N+](=O)[O-])cc1`, “inactive”; under `CC[n+]1c(/C=C(\C)Nc2ccccc2)sc2ccccc21`, “inactive”.
In the case of `CC(C)(C)c1cc(CN2CCN(CCO)CC2)cc(C(C)(C)C)c1O` it was “inactive”; in that of `COc1ccc(-c2noc(CCC(=O)Nc3cccc(C)c3)n2)cc1`, “inactive”; in that of `Cc1ccc2c(CC(=O)OCC(=O)Nc3ccc(Cl)cn3)coc2c1`, “inactive”.
Under `OC(CNCCc1ccc(C(F)(F)F)cc1)COc1ccc2ccccc2c1` (centres undefined) stands “inactive”; under `CC(C)OC(=O)COc1ccc(-c2ccccc2)cc1`, “inactive”; under `Cc1noc(C)c1COc1ccc(C(=O)Nc2ccccn2)cc1`, “inactive”.
Take `N#Cc1nc(-c2ccc(OCc3ccccc3)cc2)oc1NCCCn1ccnc1`: the call was inactive.
Under `CC1=NN(C(=O)c2csc(C(C)C)c2)C(O)(C(F)(F)F)C1` (centres undefined) stands “inactive”; under `CC1=NN(C(=O)c2ccc(Cn3nc(C)c(Br)c3C)cc2)C(O)(C(F)(F)F)C1` (centres undefined), “inactive”; under `O=C(c1ccccc1[N+](=O)[O-])N1N=C(c2ccccc2)CC1(O)C(F)(F)F` (centres undefined), “inactive”.
As for `CC1=NN(C(=O)c2csc(C)c2)C(O)(C(F)(F)F)C1` (centres undefined), the call was inactive.
Under `CC(=O)N(c1nnc(-c2ccc(C)cc2)s1)C1CCCC1` stands “inactive”.
As to `COc1ccc(-c2nnn(Cc3ccccc3)n2)cc1`, the outcome was inactive.
On to `Cc1nnc(N/N=C/c2ccc(-c3ccc(Br)cc3)o2)n1N`, for which the call was inactive.
For the molecule `O=C(OCC(=O)N1CCC(c2ccccc2)=N1)c1ccc([N+](=O)[O-])s1`, the result was inactive.
Under `O=C(NCCCN1CCOCC1)c1ccc(CSc2ccc(Cl)cc2)cc1` stands “inactive”.
Under `COc1cccc(C(=O)OCn2nnc3ccccc3c2=O)c1OC` stands “inactive”; under `O=C(OCn1nnc2ccccc2c1=O)c1ccc(Br)o1`, “inactive”; under `C=CCOc1ccc(CNCCO)cc1OCC`, “inactive”.
In the case of `CCc1cc(OCCCCNCc2ccccc2)ccc1Cl` it was “inactive”; in that of `CCCn1nnnc1NCc1ccc(CC)cc1`, “inactive”; in that of `O=C(CCCSc1nc2ccccc2s1)NCc1ccco1`, “inactive”.
As for `CC(C)CCC1=NN(C(=O)c2ccco2)C(O)(C(F)(F)F)C1` (centres undefined), the molecule was classed as inactive.
Regarding `O=C1CC(=O)CC(c2ccccc2)C1`, the molecule was classed as inactive.
Under `Cc1cccc(N2CCN(Cc3ccc([N+](=O)[O-])o3)CC2)c1C` stands “inactive”; under `CCCC(=O)N1CCC(Cc2ccccc2)CC1`, “inactive”; under `NC1=NC[C@H](Cc2ccccc2)N1CCCCC1CCCCC1`, “inactive”.
In the case of `CCc1ccc(N2CCN(CCNC(=O)Nc3ccc(OC)cc3)CC2)cc1` it was “inactive”; in that of `COc1ccc(-c2cc(C(F)(F)F)nc(S(C)(=O)=O)n2)cc1`, “inactive”.
Under `O=C(Oc1c(-c2ccco2)oc2ccccc2c1=O)c1cccnc1` stands “inactive”; under `CC(=O)Oc1c(-c2ccco2)oc2ccccc2c1=O`, “inactive”; under `Cc1ccc2c(C)ccc(O)c2n1`, “inactive”.
For the molecule `Cc1cccc(NCc2nnc(-c3ccccc3)o2)c1C`, the molecule was classed as inactive.
In the case of `CC(C)(C)C(=O)COc1ccccc1[N+](=O)[O-]` it was “inactive”; in that of `CCOc1ccccc1C(=O)OCC(=O)Nc1nnc(-c2ccccc2)o1`, “inactive”.
In the case of `CCOc1ccc(C(=O)Nc2nnc(C3=COCCO3)o2)cc1` it was “inactive”.
Under `O=C(Nc1nnc(-c2ccc3c(c2)CCCC3)o1)c1c(F)cccc1F` stands “inactive”; under `CCCCNC(=O)Nc1nnc(-c2ccc(OCC)cc2)o1`, “inactive”.
In the case of `COc1cccc(C(=O)OCC(=O)Nc2nnc(-c3ccccc3)o2)c1`, the call was inactive.
In the case of `CCS(=O)(=O)c1ncc(Cl)c(C(=O)Nc2ccc(S(=O)(=O)N(C)c3ccccc3)cc2)n1` it was “inactive”; in that of `Cc1cccc(C(=O)Nc2nnc(-c3cccnc3)o2)c1`, “inactive”.
